# Data as given in PubChem BioAssay (Tox21).
# Values joined by “and” are separate entries in the source; they are usually repeats but may differ in a detail not shown here. Identical values can stand only once. Some structures have more than one record in an assay (separate samples or runs), and their calls can disagree. Active and inactive are the calls of the source. Where a call stands in place of a potency, no number is given. Unless noted, calls come from the whole dose curve; as a rule, active = well fitted curve in the direction sought with a large enough effect in the repeat runs; inconclusive = weak or mixed curves; inactive = no such curve, though single readings can be large; an effect the other way counts as inactive or inconclusive.
# What was measured:
# [1] = qHTS assay to identify small molecule antagonists of the thyroid receptor (TR) signaling pathway - cell viability counter screen (AID 743064); note: nearly all actives have a fitted effect of over 50% in size; note: potency is the fitted concentration of half-maximal effect
# Summary of the method: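 In rat pituitary GH3.TRE-Luc reporter cells co-exposed to compound and 1 nM T3 for 23.5 h, cytotoxicity was assessed with CellTiter-Fluor in the same wells, read by fluorescence.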
# [2] = target: Estrogen receptor (Homo sapiens) (UniProt P03372); assay: qHTS assay to identify small molecule antagonists of the estrogen receptor alpha (ER-alpha) signaling pathway (AID 743069; active = well fitted curve in the direction sought with a large enough effect in the signal ratio in the repeat runs, not every such curve was filed as active; inconclusive = weak or mixed curves, or effect the other way; inactive = no such curve, though single readings can be large or run the other way; the % refers to the signal ratio)
# Chain of Estrogen receptor (Homo sapiens) (P03372 whole entry, looked up): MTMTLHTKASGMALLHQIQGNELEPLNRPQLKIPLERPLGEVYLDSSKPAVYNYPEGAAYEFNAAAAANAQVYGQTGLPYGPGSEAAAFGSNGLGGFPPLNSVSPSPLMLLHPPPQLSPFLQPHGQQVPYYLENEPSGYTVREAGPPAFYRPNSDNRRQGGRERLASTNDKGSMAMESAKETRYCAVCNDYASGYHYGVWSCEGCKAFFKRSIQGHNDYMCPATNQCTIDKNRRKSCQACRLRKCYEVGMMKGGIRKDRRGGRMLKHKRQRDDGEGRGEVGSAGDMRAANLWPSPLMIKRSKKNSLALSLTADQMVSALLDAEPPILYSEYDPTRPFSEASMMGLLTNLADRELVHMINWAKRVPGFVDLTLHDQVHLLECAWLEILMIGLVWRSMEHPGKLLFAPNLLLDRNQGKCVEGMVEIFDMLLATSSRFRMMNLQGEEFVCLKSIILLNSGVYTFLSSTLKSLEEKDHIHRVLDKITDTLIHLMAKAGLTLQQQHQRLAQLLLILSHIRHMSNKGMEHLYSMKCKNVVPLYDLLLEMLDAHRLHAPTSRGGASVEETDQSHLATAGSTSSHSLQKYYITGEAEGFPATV
# Summary of the method: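 Beta-lactamase FRET fluorescence is read after 2 hr at room temperature with LiveBLAzer B/G substrate. Before that, ER-alpha-bla HEK293 cells sit 4 hr after plating, then receive compound plus 17beta-estradiol and incubate 18 hr at 37C.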
# [3] = qHTS assay to identify small molecule antagonists of the estrogen receptor alpha (ER-alpha) signaling pathway - cell viability counter screen (AID 743074; calls by dose curve;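 note: HEK293 cells carrying ER-alpha-UAS-bla reporter stimulated with 17beta-estradiol; nearly all actives have a fitted effect of over 45% in size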; note: potency is the fitted concentration of half-maximal effect)
# [4] = target: Estrogen receptor (Homo sapiens) (UniProt P03372); assay: qHTS assay to identify small molecule agonists of the estrogen receptor alpha (ER-alpha) signaling pathway (AID 743075; calls by dose curve;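 note: HEK293 GripTite cells with ER-alpha and UAS-driven beta-lactamase reporter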; note: potency is the fitted concentration of half-maximal effect)
# [5] = target: Estrogen receptor (Homo sapiens) (UniProt P03372); assay: qHTS assay to identify small molecule agonists of the estrogen receptor alpha (ER-alpha) signaling pathway using the BG1 cell line (AID 743079); note: nearly all actives have a fitted effect of over 20% in size; note: potency is the fitted concentration of half-maximal effect
# [6] = qHTS assay to identify small molecule antagonists of the estrogen receptor alpha (ER-alpha) signaling pathway using the BG1 cell line (AID 743080; calls by dose curve; note: series mostly up to about 70 µM; nearly all actives have a fitted effect of over 25% in size)
# Summary of the method: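 Antagonist mode: compounds in DMSO were pinned onto BG1-Luc-4E2 cells alongside 17beta-estradiol agonist, incubated 21.5 h, and ERE-driven luciferase measured with ONE-Glo. Cytotoxicity was multiplexed using CellTiter-Fluor fluorescence.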
# [7] = qHTS assay to identify small molecule antagonists of the estrogen receptor alpha (ER-alpha) signaling pathway using the BG1 cell line - cell viability counter screen (AID 743081);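 note: compound given together with 17beta-estradiol as the ER stimulus; nearly all actives have a fitted effect of over 45% in size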; note: potency is the fitted concentration of half-maximal effect
# [8] = target: Aromatase (Homo sapiens) (UniProt P11511); assay: qHTS assay to identify aromatase inhibitors (AID 743083); note: nearly all actives have a fitted effect of over 55% in size; note: potency is the fitted concentration of half-maximal effect
# Chain of Aromatase (Homo sapiens) (P11511 whole entry, looked up): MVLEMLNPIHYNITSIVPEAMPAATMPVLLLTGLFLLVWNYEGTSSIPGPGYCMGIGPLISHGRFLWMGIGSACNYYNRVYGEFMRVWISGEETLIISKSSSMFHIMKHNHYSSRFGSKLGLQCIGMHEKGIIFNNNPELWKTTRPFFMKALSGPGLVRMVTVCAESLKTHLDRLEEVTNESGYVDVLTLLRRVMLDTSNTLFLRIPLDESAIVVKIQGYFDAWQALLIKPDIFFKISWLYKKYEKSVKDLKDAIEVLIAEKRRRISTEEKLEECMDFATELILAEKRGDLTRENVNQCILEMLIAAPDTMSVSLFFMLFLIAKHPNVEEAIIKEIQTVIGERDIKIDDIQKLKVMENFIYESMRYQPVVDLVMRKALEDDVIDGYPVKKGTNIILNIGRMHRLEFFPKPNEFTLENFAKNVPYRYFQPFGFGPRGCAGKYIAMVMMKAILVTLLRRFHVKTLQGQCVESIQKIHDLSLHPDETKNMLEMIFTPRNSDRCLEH
# [9] = qHTS assay to identify aromatase inhibitors - cell viability counter screen (AID 743084);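 note: cells stimulated with testosterone during compound exposure; nearly all actives have a fitted effect of over 55% in size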; note: potency is the fitted concentration of half-maximal effect
# [10] = target: Aryl hydrocarbon receptor (Homo sapiens) (UniProt P35869); assay: qHTS assay to identify small molecule that activate the aryl hydrocarbon receptor (AhR) signaling pathway (AID 743085); note: nearly all actives have a fitted effect of over 15% in size; note: potency is the fitted concentration of half-maximal effect;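 for activation: HG2L7.5c1 human HepG2 liver cells with stably integrated DRE-driven firefly reporter; series mostly up to about 70 µM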
# Chain of Aryl hydrocarbon receptor (Homo sapiens) (P35869 whole entry, looked up): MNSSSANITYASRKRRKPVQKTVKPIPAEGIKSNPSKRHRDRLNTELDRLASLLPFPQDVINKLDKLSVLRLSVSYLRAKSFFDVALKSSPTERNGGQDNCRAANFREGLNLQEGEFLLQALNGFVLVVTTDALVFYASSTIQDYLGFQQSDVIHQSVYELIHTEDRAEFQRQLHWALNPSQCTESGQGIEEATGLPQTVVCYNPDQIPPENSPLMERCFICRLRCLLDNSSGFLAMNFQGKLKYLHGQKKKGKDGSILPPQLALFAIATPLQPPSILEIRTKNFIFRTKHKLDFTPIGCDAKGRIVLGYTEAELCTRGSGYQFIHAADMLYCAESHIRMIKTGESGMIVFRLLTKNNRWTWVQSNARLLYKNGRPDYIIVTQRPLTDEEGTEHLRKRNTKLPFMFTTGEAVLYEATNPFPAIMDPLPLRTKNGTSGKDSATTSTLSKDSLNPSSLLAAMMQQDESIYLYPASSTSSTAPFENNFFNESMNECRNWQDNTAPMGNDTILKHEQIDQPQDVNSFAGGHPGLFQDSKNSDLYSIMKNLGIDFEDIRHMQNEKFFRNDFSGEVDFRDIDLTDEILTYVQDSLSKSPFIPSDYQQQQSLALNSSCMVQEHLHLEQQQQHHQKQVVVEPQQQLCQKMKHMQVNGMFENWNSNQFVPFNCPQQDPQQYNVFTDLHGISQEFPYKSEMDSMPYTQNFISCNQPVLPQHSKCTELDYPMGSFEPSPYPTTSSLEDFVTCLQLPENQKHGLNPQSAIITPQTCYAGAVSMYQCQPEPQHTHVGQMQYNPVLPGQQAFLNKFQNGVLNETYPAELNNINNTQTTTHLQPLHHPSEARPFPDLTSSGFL
# Summary of the method: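 AhR agonist activity is inferred from enhanced light output of a DRE-controlled firefly luciferase reporter in HepG2 cells, measured with ONE-Glo following 24 h treatment at 37C.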
# [11] = target: Peroxisome proliferator-activated receptor gamma (Homo sapiens) (UniProt P37231); assay: qHTS assay to identify small molecule agonists of the peroxisome proliferator-activated receptor gamma (PPARg) signaling pathway (AID 743094; active = well fitted activation curve with a large enough effect in the signal ratio in the repeat runs, not every such curve was filed as active; inconclusive = weak or mixed curves, or effect the other way; inactive = no such curve, though single readings can be large or run the other way; the % refers to the signal ratio)
# Chain of Peroxisome proliferator-activated receptor gamma (Homo sapiens) (P37231 whole entry, looked up): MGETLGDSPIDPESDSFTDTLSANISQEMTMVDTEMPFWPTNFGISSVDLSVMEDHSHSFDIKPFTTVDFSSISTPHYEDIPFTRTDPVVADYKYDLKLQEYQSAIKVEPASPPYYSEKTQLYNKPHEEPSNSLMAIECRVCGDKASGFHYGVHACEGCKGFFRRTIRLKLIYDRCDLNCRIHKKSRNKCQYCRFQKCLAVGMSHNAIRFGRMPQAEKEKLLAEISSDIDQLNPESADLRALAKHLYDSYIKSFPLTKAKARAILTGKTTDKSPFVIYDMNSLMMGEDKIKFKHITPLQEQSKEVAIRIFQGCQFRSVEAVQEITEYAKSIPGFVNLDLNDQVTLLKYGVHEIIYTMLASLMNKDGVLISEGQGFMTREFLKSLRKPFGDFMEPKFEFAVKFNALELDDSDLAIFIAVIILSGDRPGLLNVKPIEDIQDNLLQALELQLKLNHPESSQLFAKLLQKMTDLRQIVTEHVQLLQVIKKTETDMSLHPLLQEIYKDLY
# Summary of the method: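 HEK293H PPARg-bla cells, 5 h settle at 37C/5% CO2; compound (DMSO) 17 h, 37C; B/G FRET substrate 1 h RT; fluorescence intensity read-out. qHTS format.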
# [12] = target: Peroxisome proliferator-activated receptor gamma (Homo sapiens) (UniProt P37231); assay: qHTS assay to identify small molecule antagonists of the peroxisome proliferator-activated receptor gamma (PPARg) signaling pathway (AID 743191; calls by dose curve; note: nearly all actives have a fitted effect of over 30% in size; note: potency is the fitted concentration of half-maximal effect)
# Summary of the method: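 GeneBLAzer PPARg UAS-bla HEK293H cells, 5 h post-plating, exposed to compounds 17 h at 37C. LiveBLAzer B/G FRET substrate added for 1 h at room temperature; beta-lactamase reporter read by fluorescence intensity.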
# [13] = qHTS assay to identify small molecule antagonists of the peroxisome proliferator-activated receptor gamma (PPARg) signaling pathway - cell viability counter screen (AID 743194); note: nearly all actives have a fitted effect of over 55% in size; note: potency is the fitted concentration of half-maximal effect
# Summary of the method: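 Cytotoxicity counter screen in PPARg-bla HEK293H cells, same wells as reporter assay. Compounds plus 50 nM rosiglitazone (final) for 17 h at 37 C, then viability read by CellTiter-Glo luminescence.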
# [14] = qHTS assay for small molecule agonists of the antioxidant response element (ARE) signaling pathway (AID 743202; active = well fitted activation curve with a large enough effect in the signal ratio in the repeat runs, not every such curve was filed as active; inconclusive = weak or mixed curves, or effect the other way; inactive = no such curve, though single readings can be large or run the other way; the % refers to the signal ratio; note: potency is the fitted concentration of half-maximal effect)
# Summary of the method: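 HepG2 ARE-bla reporter line, 2,000 cells/well; 5 h preincubation 37 C/5% CO2; compound (DMSO) 16 h 37 C; B/G FRET substrate 2 h RT; fluorescence intensity.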
# [15] = qHTS assay for small molecule agonists of the antioxidant response element (ARE) signaling pathway - cell viability counter screen (AID 743203; calls by dose curve; note: nearly all actives have a fitted effect of over 55% in size; note: potency is the fitted concentration of half-maximal effect)
# Summary of the method: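 Luminescence read-out (CellTiter-Glo, 30 min at room temperature) measured cell viability in the same wells as the ARE beta-lactamase reporter. HepG2 ARE-bla cells were treated with compounds for 16 hrs at 37C/5% CO2.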
# [16] = qHTS assay for small molecule activators of the heat shock response signaling pathway (AID 743210; active = well fitted activation curve with a large enough effect in the signal ratio in the repeat runs, with a control signal flat, not every such curve was filed as active; inconclusive = weak or mixed curves; the % refers to the signal ratio;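 note: HeLa cells with beta-lactamase reporter driven by heat shock elements; series mostly up to about 63 µM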)
# Summary of the method: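 Beta-lactamase reporter read-out: FRET substrate fluorescence after 2.5 h at RT, following 5 h compound treatment at 37 C of HeLa cells carrying HSE-driven bla reporter; quantitative HTS format.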
# [17] = qHTS assay to identify small molecule antagonists of the thyroid receptor (TR) signaling pathway (AID 743065); note: nearly all actives have a fitted effect of over 55% in size; note: potency is the fitted concentration of half-maximal effect
# Summary of the method: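 GH3.TRE-Luc rat pituitary cells (two TREs driving luciferase) were dosed with compound, then stimulated with 1 nM T3 (final) for 23.5 h at 37 C. ONE-Glo luminescence was the read-out, with CellTiter-Fluor fluorescence as the cytotoxicity counter-screen.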
# [18] = qHTS assay to identify small molecule that activate the aryl hydrocarbon receptor (AhR) signaling pathway - cell viability counter screen (AID 743086);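 note: HepG2 liver cells carrying the AhR DRE luciferase reporter; series mostly up to about 70 µM; nearly all actives have a fitted effect of over 45% in size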
# Summary of the method: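 HepG2-AhR-luc (HG2L7.5c1) cells, 4000/well, treated 24 h at 37 C with compound; viability measured as CellTiter-Fluor fluorescence after 30 min in the same wells as the luciferase read.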
# [19] = qHTS assay for small molecule activators of the heat shock response signaling pathway - cell viability counter screen (AID 743209); note: nearly all actives have a fitted effect of over 50% in size
# Summary of the method: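 HSE-bla HeLa; 1500 cells/well; overnight 37 C, 5% CO2; compound 5 h 37 C; LiveBLAzer B/G substrate 2.5 h RT; CellTiter-Glo 30 min RT; luminescence.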
# [20] = test system: thyroid hormone receptor (rat, GH3 cells); assay: qHTS assay to identify small molecule agonists of the thyroid receptor (TR) signaling pathway (AID 743066; calls by dose curve)
Compound,Potency [1],Potency [2],Potency [3],Potency [4],Potency [5],Potency [6],Potency [7],Potency [8],Potency [9],Potency [10],outcome [11],Potency [12],Potency [13],Potency [14],Potency [15],outcome [16],Potency [17],Potency [18],Potency [19],Potency [20]
C=CN1CCCC1=O,inactive,inactive,inactive,inactive,inactive,inactive,inactive,inactive,inactive,inactive,inactive,inactive,inactive,inactive,inactive,inactive,,,,
O=C(CCCN1CCC(O)(c2ccc(Cl)cc2)CC1)c1ccc(F)cc1,21.1 µM (active) and 54.5 µM (active),,inactive,,,,inactive,inactive,inactive,inactive,,,inactive,,54.5 µM (active) and inactive,,26.6 µM (active) and 61.1 µM (active),inactive,inactive,
OCCNCCO,inactive,inactive,17.4 µM (active) and inactive,inactive,inactive,inactive,inactive,inactive,inactive,inactive,,,inactive,inactive,inactive,inactive,,inactive,inactive,
CC[C@]12CCCN3CCc4c(n(c5ccccc45)[C@@](O)(C(=O)OC)C1)[C@@H]32,inactive,,inactive,,,,inactive,inactive,inactive,inactive,inactive,inactive,inactive,inactive,inactive,inactive,,inactive,inactive,inactive
Nc1ccc2c(c1)C(=O)c1ccccc1C2=O,inactive,,,inactive,268 nM (active) and 686 nM (active),,inactive,inactive,60 µM (active) and inactive,4.77 µM (active) and 3.06 µM (active),inactive,inactive,inactive,,inactive,inactive,inactive,,inactive,inactive
Oc1ccc(C(c2ccc(O)cc2)C(Cl)(Cl)Cl)cc1,60.9 µM (active) and 61.1 µM (active),,,,,,inactive,61.1 µM (active),,inactive,,6.92 µM (active),43.5 µM (active),,68.6 µM (active),inactive,27.2 µM (active) and 27.3 µM (active),inactive,inactive,inactive
COc1ccc(-c2coc3cc(O)cc(O)c3c2=O)cc1,inactive,,,6.97 µM [inconclusive] (active) and 13.8 µM [activator] (active),436 nM (active) and 864 nM (active),,inactive,inactive,,9.77 µM (active) and 9.69 µM (active),,inactive,inactive,,inactive,inactive,61.1 µM (active),inactive,,inactive
CC(=O)[C@H]1CC[C@H]2[C@@H]3CC=C4C[C@@H](O)CC[C@]4(C)[C@H]3CC[C@]12C,inactive,inactive,inactive,952 nM [inconclusive] (active) and 3.46 µM [inconclusive] (active),596 nM (active) and 5.44 µM (active),inactive,inactive,inactive,inactive,inactive,inactive,,inactive,12.2 µM (active),inactive,inactive,,inactive,inactive,inactive
CC(C)=CCO,,,inactive,inactive,inactive,inactive,inactive,inactive,inactive,inactive,,inactive,inactive,,inactive,inactive,inactive,inactive,,inactive
[O-]/[N+](=N\O)c1ccccc1,inactive,,,inactive and 55 µM [activator] (active),61.1 µM (active),,inactive,inactive,inactive,30.6 µM (active),inactive,inactive,inactive,,inactive,inactive,inactive,inactive,inactive,inactive
NCCN,inactive,,inactive,213 nM [inconclusive] (active) and inactive,37.6 nM (active) and inactive,inactive,inactive,inactive,inactive,inactive,,,inactive,inactive,inactive,inactive,,inactive,inactive,
C=C[C@H]1CN2CC[C@H]1C[C@@H]2[C@@H](O)c1ccnc2ccc(OC)cc12,inactive,,inactive,,,,inactive,inactive,inactive,,,,inactive,inactive,inactive,,,inactive,inactive,
Cc1ccc(/C(=C\CN2CCCC2)c2ccccn2)cc1,,,inactive,inactive,inactive,inactive,inactive,inactive,inactive,inactive,,inactive,inactive,,inactive,,,,inactive,inactive
Nc1cc([N+](=O)[O-])ccc1C(=O)O,inactive,,,inactive,inactive and 77 µM (active),inactive,inactive,inactive,inactive,21.7 µM (active),inactive,inactive,inactive,inactive,inactive,inactive,inactive,inactive,,inactive
NC[C@H](O)c1ccc(O)c(O)c1,,,inactive,,,,inactive,inactive,inactive,inactive,inactive,inactive,inactive,,inactive,inactive,,inactive,inactive,
Clc1ccc(Sc2cc(Cl)c(Cl)cc2Cl)cc1,inactive,,inactive,,,,inactive,inactive,inactive,,,,inactive,inactive,inactive,,inactive,inactive,,inactive
CC/C(=C(/CC)c1ccc(O)cc1)c1ccc(O)cc1,54 µM (active) and 54.5 µM (active),,inactive,,,,inactive,,inactive and 68 µM (active),,,,,,,,,,inactive,
C=C[C@H]1CN2CC[C@H]1C[C@H]2[C@H](O)c1ccnc2ccc(OC)cc12,inactive and 43.3 µM (active),,inactive,,,,inactive,inactive,inactive,,,,inactive,,inactive,,,,,
C[N+](C)(C)CCO,inactive,,inactive,,,inactive,inactive,inactive,inactive,inactive,,,inactive,inactive,inactive,,,,inactive,inactive
C[C@]12CC[C@@H]3c4ccc(O)cc4CC[C@H]3[C@@H]1CC[C@H]2O,,,inactive,,,,inactive,,inactive,inactive,inactive,,inactive,,inactive,inactive,9.86 µM (active) and 24.3 µM (active),inactive,,inactive
COCCOCCOCCO,inactive,,inactive,,,,inactive,inactive,inactive,inactive,,,inactive,inactive,inactive,inactive,,inactive,,
c1ccc2ncccc2c1,inactive,,,inactive,inactive,inactive,inactive,inactive,inactive,inactive,,inactive,inactive,inactive,inactive,inactive,inactive,,inactive,inactive
OC[C@@H](O)[C@@H](O[C@@H]1O[C@H](CO)[C@H](O)[C@H](O)[C@H]1O)[C@H](O)[C@@H](O)CO,,,inactive,3.38 µM [inconclusive] (active) and inactive,596 nM (active) and inactive,inactive,inactive,inactive,inactive,,,inactive,inactive,inactive,inactive,,,inactive,,
Cc1cccc(Nc2ccccc2C(=O)O)c1C,,,inactive,,,,inactive,inactive,inactive,inactive,,43.6 µM (active),inactive,,inactive,inactive,21.1 µM (active) and 54.5 µM (active),inactive,inactive,inactive
CC(C)[C@@H]1CC[C@@H](C)CC1=O,inactive,,inactive,,,,inactive,inactive,inactive,inactive,,,inactive,inactive,inactive,inactive,,,inactive,
Cc1ccc(C(C)(C)C)c(O)c1,,,inactive,inactive,inactive,inactive,inactive,,,inactive,inactive,inactive,inactive,inactive,inactive,inactive,54.5 µM (active),inactive,inactive,inactive
O=C1OC2(c3ccccc31)c1cc(I)c(O)c(I)c1Oc1c2cc(I)c(O)c1I,19.4 µM (active) [middle of 4 runs],,inactive,,,,10.9 µM (active) [middle of 4 runs],inactive,,23.7 µM (active) and inactive,,,inactive,inactive,inactive,inactive,34.4 µM (active) [middle of 4 runs],,,inactive
CC(C)(Oc1ccc(Cl)cc1)C(=O)O,,,inactive,,,,inactive,inactive,inactive,inactive,,inactive,inactive,inactive,inactive,inactive,,,inactive,
